Test results as given in PubChem BioAssay AID463190 (Sanford-Burnham Center for Chemical Genomics, 2010).
In all, about 330,000 compounds went through this assay and about 7,300 (2.2%) were called active.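 Rule for the calls: active = inhibition of at least 40%; inactive = the rest.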 The sample as a whole holds a higher share of actives than the screen did.

assay: growth inhibitors of tim10-1 mutant yeast, primary screen, luminescence, uHTS (AID 463190);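 note: mutant grown at 25 °C; 0% = DMSO wells with yeast and 100% = wells holding no yeast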; conditions: S. cerevisiae tim10-1 ts strain growth, BacTiter-Glo, 24 h; at 20 µM; hits give high values

Compound	inhibition
O=c1nc2s/c(=C\c3ccco3)c(=O)n2nc1Cc1ccccc1	63% (active)
O=C(COC(=O)C1CCCCC1)Nc1ccc([N+](=O)[O-])cc1	13.8% (inactive)
CC(C)NS(=O)(=O)c1ccc(OCC(=O)NC2CCCCCC2)cc1	4.48% (inactive)
O=C(COc1ccccc1)Nc1ccc(F)cc1	12.1% (inactive)
CC1CCCCC1NC(=O)NC(=O)COC(=O)C1=NN(c2ccccc2)C(=O)CC1 (configuration not stated)	-2.21% (inactive)
COc1ccc(Oc2cn[nH]c2-c2ccc(OC)cc2O)cc1	50.1% (active)
O=C(Nc1ccncc1)c1ccc(Cl)c([N+](=O)[O-])c1	-50.2% (inactive)
C[C@@H](NC(=O)[C@@H]1Cc2ccccc2CN1)C(=O)NC1CCCC1	5.23% (inactive)
COc1ccc(/C=N/Nc2ncnc3sc4c(c23)CCCC4)cc1O	40.7% (active)
CCOc1ccc(C(CC(=O)O)NC(=O)Cc2ccccc2)cc1OC (configuration not stated)	-13.2% (inactive)
Cc1cc(/C=N/NC(=O)CC2(C)OCCO2)c(C)n1-c1ccc(Cl)c(Cl)c1	1.86% (inactive)
CN(C)CCCN(Cc1cc2cc3c(cc2[nH]c1=O)OCCO3)C(=O)NC1CCCCC1	7.7% (inactive)
CC(C)Oc1ccc(C(CC(=O)N2CCOCC2)C(C)C)cc1 (configuration not stated)	1.61% (inactive)
N#Cc1c(-c2ccccc2)nc(SCc2ccc([N+](=O)[O-])cc2)[nH]c1=O	16.7% (inactive)
COC(=O)c1cc2c(ccn2C)n1C	-6.2% (inactive)
O=C(Nc1cccc(Cl)c1)C1CCCN(c2cnccn2)C1 (configuration not stated)	-8.48% (inactive)
Cc1ccc(C)c(N2CCN(C(=O)CCc3nc4ccccc4[nH]3)CC2)c1	22.3% (inactive)
Cc1oc2c(c1C(=O)N1CCOCC1)C(=O)c1ccccc1C2=O	58.7% (active)
COc1ccc(N2CCN(C(=O)CCSCc3ccccc3F)CC2)cc1	40.2% (active)
COCCNC(=S)N/N=C/c1c(C)[nH]c2ccccc12	16.2% (inactive)
Cc1cccc(OC(C)C(=O)N2CCc3ccccc3C2)c1 (configuration not stated)	-6.4% (inactive)
Cn1cccc1/C=N/NC(=O)CNc1cccc2ccccc12	13.6% (inactive)
C=CCOC(=O)C1=C(C)N=C2SCCC(=O)N2C1/C=C/c1ccccc1OC (configuration not stated)	5.92% (inactive)
O=S(=O)(NC1CCCCC1N1CCN(c2ccccc2F)CC1)c1ccccc1 (configuration not stated)	21.7% (inactive)
COc1ccc(C2=NO[C@@H]3C(=O)N(Cc4ccccc4)C(=O)[C@H]23)cc1OC	14.3% (inactive)

Compound	inhibition
O=C(COC(=O)CCCSc1nc2ccccc2[nH]1)Nc1ccc(Oc2ccccc2)cc1	14.2% (inactive)
C=C(C)c1cccc(C(C)(C)NC(=O)NCCN(CC)CC)c1	15.8% (inactive)
COc1cccc(-c2cc3nc4c(c(N5CCC6(CC5)OCCO6)n3n2)CCCC4)c1	41.5% (active)
S=C(NCCc1ccccc1)Nc1ccccc1	19.1% (inactive)
CC(=O)Nc1ccc(C(=O)/C=C/c2ccc[nH]2)cc1	-13.3% (inactive)
CCc1ccccc1NC(=O)Cc1cn(C)c2ccccc12	24.8% (inactive)
COc1cc(C(=O)OCC(=O)NC(C)CCc2ccccc2)cc(OC)c1OC (configuration not stated)	13.5% (inactive)
O=C(NCCc1ccco1)c1nn(Cc2ccccc2)c(=O)c2ccccc12	14.5% (inactive)
COC(=O)CC(=O)N1CCN(c2ccc(Cl)c(Cl)c2)CC1	5.73% (inactive)
S=C(Nc1cccc(Cl)c1)Nc1ccc2c(c1)OCCO2	32.9% (inactive)
Cc1nc(Cl)c2oc3ccccc3c2n1	0.846% (inactive)
Cc1nc(/N=C(\N)NC(=O)NC2CCCCC2)nc2ccccc12	-11.5% (inactive)
Cc1ccccc1OCC(=O)Nc1ccc2c(c1)ncn2C	5.78% (inactive)
CC1CCN(C(=O)c2ccc(CSc3ccc(Cl)cc3)cc2)CC1	24.5% (inactive)
Cc1nc2ccc(C(=O)N/N=C/c3ccc(O)cc3)cc2[nH]1	0.009% (inactive)
CCCOc1ccc(Cc2c(Cl)nc(SC)nc2NC)cc1	35.5% (inactive)
Cc1ccc(S/C(=N\S(=O)(=O)c2ccc(Cl)cc2)c2ccccc2)cc1	41.3% (active)
CC(C)Cc1nnc(NC(=O)CN2C(=O)NC3(CCCCC3)C2=O)s1	-6.92% (inactive)
CC(C)Oc1ccc(Cc2n[nH]c(=S)n2Cc2ccccc2)cc1Cl	-6.21% (inactive)
COc1ccc(NC(=O)c2cc3nc(-c4ccccc4)cc(C)n3n2)cc1OC	51.1% (active)
CCCN(CC1COc2ccccc2O1)C(=S)Nc1ccc(C)cc1 (configuration not stated)	46.4% (active)
O=C(CN1CCN(c2ccccc2)CC1)Nc1ccc(F)cc1	-0.126% (inactive)
COc1ccccc1N(CCOc1ccccc1)S(=O)(=O)c1ccccc1	7.59% (inactive)
CCOc1ccc(OCc2cccc(C(=O)N(CC)CC)c2)cc1	21.6% (inactive)
CC(C)(C)CN1CCNC(=O)C1CC(=O)NC1Cc2ccccc2C1 (configuration not stated)	16.6% (inactive)

Compound	inhibition
CCOC(=O)c1ccccc1N1C(=O)C2Sc3[nH]c(=O)sc3C(/C=C/c3ccccc3)C2C1=O (configuration not stated)	40.6% (active)
CCCc1nnc(NC(=O)CCC(=O)NC2CC2)s1	10.7% (inactive)
COc1ccc(C(=O)/C=C/c2ccc(-c3ccccc3)cc2)cc1CSCC(=O)O	41.5% (active)
c1ccc2c(c1)CCc1snnc1-2	-9.47% (inactive)
CCn1cc(C(=O)Nc2cc(C)ccc2C)c(=O)c2ccc(C)nc21	6.54% (inactive)
O=C1Nc2ccc(Br)cc2/C1=N/N=C/C1=C(N2CCOCC2)C(=C\c2ccccc2)/CC1	45.5% (active)
COc1cc(/C=N/n2c(C)n[nH]c2=S)ccc1OCc1ccccc1	34.8% (inactive)
CC(OC(=O)c1ccccc1N1C(=O)C2C3CCC(C3)C2C1=O)C(=O)c1ccccc1 (configuration not stated)	22.1% (inactive)
C/C=C/c1ccc(OCCCCN2CCC(C)CC2)c(OC)c1	15.8% (inactive)
CCOC(=O)C1=C(c2ccccc2)NC(=O)NC1c1cc(OC)c(OC)cc1OC (configuration not stated)	2.13% (inactive)
COc1cc(/C=C2/C(=O)ON=C2C)ccc1OCc1cccc(F)c1	9.41% (inactive)
O=C1C=CC(=O)N1c1ccc(N2CCCCC2)cc1	93% (active)
O=C1NC(Nc2nc3ccccc3s2)(C(F)(F)F)C(=O)N1C1CCCCC1 (configuration not stated)	55.7% (active)
CCOc1ccc(C2/C(=C(/O)c3ccc4c(c3)CC(C)O4)C(=O)C(=O)N2CCCn2ccnc2)cc1 (configuration not stated)	-3.88% (inactive)
O=C(Cc1ccc(Cl)c(Cl)c1)Nc1ccc(SC(F)F)cc1	43.5% (active)
Cc1ccc(OC(=O)CCC(=O)Nc2ccc(Br)cc2)cc1	0.584% (inactive)
Cc1ccsc1-c1cc(C(=O)O)c2c(ccc3ccccc32)n1	-20.7% (inactive)
O=C(NCc1ccccc1Cl)C1CCC(CNc2c(N3CCCCC3)c(=O)c2=O)CC1 (configuration not stated)	-8.66% (inactive)
CCCC1OC23CCCCC2C(C#N)(C#N)C1(C#N)C(=N)O3 (configuration not stated)	13% (inactive)
N/C(=N\OC(=O)CCCC(=O)O)c1ncc(C(F)(F)F)cc1Cl	1.66% (inactive)
COc1ccc(NS(=O)(=O)c2ccc(Oc3c(C#N)cccc3C#N)cc2)cc1	-28.8% (inactive)
COc1ccc2c(c1)O/C(=C\c1ccccc1O)C2=O	18% (inactive)
COc1ccc(-c2oc3ncn(Cc4ccco4)c(=N)c3c2-c2ccc(OC)cc2)cc1	41.7% (active)
Cn1sc(=O)c2cc(S(=O)(=O)NC3CC3)ccc21	22.8% (inactive)
CCOc1ccc(CCNC(=O)C2=C(C)C(=O)OC23CCC(C)CC3)cc1OCC (configuration not stated)	19.9% (inactive)

Compound	inhibition
CC(=O)NCCC(=O)Nc1nc(-c2ccc3c(c2)OCCO3)cs1	4.76% (inactive)
Cc1ccc(N=Cc2c(O)n(-c3nccs3)c(=O)c3ccccc23)c(C)c1	9.76% (inactive)
CCC(C(=O)N1CCN(S(=O)(=O)c2sc(C(=O)O)c(C)c2C(=O)O)CC1)c1ccccc1 (configuration not stated)	-6.62% (inactive)
Cc1[nH]c2ccccc2c1C(=O)C(C)Sc1nnc(C2CC2)o1 (configuration not stated)	-11.7% (inactive)
CC(=O)Oc1ccc2c(c1)C(=O)c1ccccc1C2=O	52.2% (active)
CC12COC3(C(=O)Nc4ccc(Cl)cn4)CC1CCC32C (configuration not stated)	33.3% (inactive)
Cc1cccc(NC(=O)c2sc3nc(N4CCOCC4)c4c(c3c2N)CCCC4)c1	32% (inactive)
COc1ccc(N2C(=O)CC(SC(C)C)C2=O)cc1 (configuration not stated)	-8.61% (inactive)
CCOc1ccc2ccccc2c1/C=N/NC(=O)c1c(C)cc(C)[nH]c1=O	2.15% (inactive)
O=C(NCc1ccco1)/C(=C/c1cccc([N+](=O)[O-])c1)NC(=O)c1ccco1	15.4% (inactive)
CCc1ccc(-c2cc(C(=O)NCc3ccco3)c3ccccc3n2)s1	45.4% (active)
Cc1ccccc1NC(=O)NCC1CCN(Cc2cccc(Cl)c2)CC1	4.31% (inactive)
Cc1nn2c(c1-c1ccccc1)N=C(c1ccco1)CC2c1ccccc1 (configuration not stated)	45.5% (active)
C[C@H](NC(=O)OC(C)(C)C)c1nnc(SCC(=O)Nc2ccc(Br)cc2)o1	20.6% (inactive)
O=C(O)c1cccc2c1C(=O)N(C1CCCC1)C2	8.44% (inactive)
O=C(Cn1nc(Cc2cccnc2)c2ccccc2c1=O)NCC1COc2ccccc2O1 (configuration not stated)	14.3% (inactive)
CNC(=O)c1csc(Cc2c(Cl)sc3ccc(Cl)cc23)n1	41.4% (active)
Cc1ncc([N+](=O)[O-])n1CCOC(=O)c1ccc(Br)cc1	4.67% (inactive)
CCOC(=O)CSc1nc2c(c(=O)n(C)c(=O)n2C)n1Cc1ccccc1F	10.3% (inactive)
O=S(=O)(c1ccc(Cl)cc1)c1nc(-c2ccco2)oc1N1CCCCC1	26.4% (inactive)
Cc1cccc(NC(=S)Nc2ccc(Cl)c(Cl)c2)c1	49.9% (active)
C=CCn1c(SCC(=O)NC)nnc1C12CC3CC(CC(C3)C1)C2	11.2% (inactive)
